Measured values from PubChem BioAssay (EPA / NIEHS).
Where “and” joins values, the source holds several entries; their conditions need not be identical. Equal entries are not always repeated. Results filed as inconclusive are left out. Some compounds were tested as several samples or in several runs, with calls that do not always agree. Calls of active or inactive are those of the source. How the source made its calls, unless noted: active means hit-call score of the fitted dose curve at least 0.9, where 1 is the maximum; inactive means score below 0.9.

What was measured:
[1] = read-out: Interleukin-8 (IL8), CXCL8 (gene 3576); assay: BSK_3C_IL8: BioMAP Diversity Plus: 3C Assay for Interleukin-8 (IL8) Biomarker Activity (AID 2283020); conditions: primary human endothelial cells (HUVEC); actives raise or lower the signal
In short: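 Primary human umbilical vein endothelial cells (3C system) were exposed to test chemical for 24 h, then IL-8 was quantified by ELISA. Responses were fitted bidirectionally against DMSO vehicle as baseline.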

[2] = read-out: Monokine induced gamma interferon (MIG), CXCL9 (gene 4283); assay: BSK_3C_MIG: BioMAP Diversity Plus: 3C Assay for Monokine induced gamma interferon (MIG) Biomarker Activity (AID 2283021); conditions: primary human endothelial cells (HUVEC); actives raise or lower the signal
In short: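 Primary human umbilical vein endothelial cells in the 3C system were exposed to chemical for 24 h, after which MIG was quantified by ELISA. Activity was fitted bidirectionally against DMSO as negative control and baseline.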

[3] = biological target: human Vitamin D Receptor (VDR), VDR (gene 7421) (UniProt P11473); assay: ATG_VDR_TRANS: Attagene TRANS-FACTORIAL HepG2 Assay for human Vitamin D Receptor (VDR) (AID 2283022; active means hit-call score of the fitted dose curve at least 0.9, where 1 is the maximum)
In short: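 Multiplexed TRANS reporter in HepG2; 24 h treatment; reporter mRNA by RT-PCR plus capillary electrophoresis; upregulation scored relative to DMSO.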

[4] = BSK_3C_SRB: Viability Assessment in the BioMAP Diversity Plus: 3C Assay (AID 2283023); conditions: primary human endothelial cells (HUVEC);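 further: cells read 24 h after compound dosing; fitted both ways against DMSO so a hit may be signal rise or drop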
In short: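 Overt cytotoxicity is gauged in parallel confluent HUVEC cultures by SRB total-protein staining at the time of biomarker measurement, 24 h after dosing. Gain or loss of signal is fitted versus DMSO.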

[5] = read-out: Matrix Metallopeptidase 1 (MMP1), MMP1 (gene 4312); assay: BSK_BE3C_MMP1: BioMAP Diversity Plus: BE3C Assay for Matrix Metallopeptidase 1 (MMP1) Biomarker Activity (AID 2283024); conditions: primary human bronchial epithelial cells; actives raise or lower the signal
In short: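 Primary human bronchial epithelial cells were dosed with test chemicals, and MMP1 levels were measured by ELISA 24 h later. Data were fitted bidirectionally against DMSO as the negative control and activity baseline.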

[6] = BSK_3C_Vis: BioMAP Diversity Plus: 3C Assay for Morphology Visualization (AID 2283025); conditions: primary human endothelial cells (HUVEC);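 further: fitted both ways so gain or loss versus DMSO counts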
In short: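 Human umbilical vein endothelial cells in the 3C system were imaged by light microscopy 24 h after chemical dosing to record cell morphology. Activity was fitted bidirectionally against DMSO as negative control and baseline; the endpoint serves as a background control.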

[7] = read-out: Pselectin, SELP (gene 6403); assay: BSK_4H_Pselectin: BioMAP Diversity Plus: 4H Assay for Pselectin Biomarker Activity (AID 2283026); conditions: primary human endothelial cells (HUVEC); actives raise or lower the signal
In short: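 Primary human umbilical vein endothelial cells were exposed to test chemical for 24 h, then cell-surface P-selectin was quantified by ELISA. Activity was fitted bidirectionally against DMSO as negative control and baseline.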

[8] = BSK_4H_SRB: Viability Assessment in the BioMAP Diversity Plus: 4H Assay (AID 2283027); conditions: primary human endothelial cells (HUVEC);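 further: cells exposed to compound for 24 h before staining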;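 on AC50: curves fitted both ways versus DMSO so AC50 may be loss or gain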
In short: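 Absorbance at 560 nm of SRB-stained total protein served as the viability read-out in confluent primary human umbilical vein endothelium 24 h after chemical treatment. Curves were fitted bidirectionally against DMSO as negative control.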

[9] = BSK_BE3C_SRB: Viability Assessment in the BioMAP Diversity Plus: BE3C Assay (AID 2283028); conditions: primary human bronchial epithelial cells
In short: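 SRB total-protein staining (0.1%, after TCA fixation) of chemically dosed human bronchial epithelial primary cells at 24 h; DMSO serves as the negative control for bidirectional curve fitting.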

[10] = read-out: Thrombomodulin, THBD (gene 7056); assay: BSK_3C_Thrombomodulin: BioMAP Diversity Plus: 3C Assay for Thrombomodulin Biomarker Activity (AID 2283029); conditions: primary human endothelial cells (HUVEC); actives raise or lower the signal
In short: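 Primary human umbilical vein endothelial cells (3C system) were exposed to chemical for 24 h, then thrombomodulin levels were measured by ELISA. Activity was fitted bidirectionally against the DMSO negative control as baseline.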

[11] = read-out: Urokinase-type plasminogen activator receptor (uPAR), PLAUR (gene 5329); assay: BSK_4H_uPAR: BioMAP Diversity Plus: 4H Assay for Urokinase-type plasminogen activator receptor (uPAR) Biomarker Activity (AID 2283030); conditions: primary human endothelial cells (HUVEC); actives raise or lower the signal
In short: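 Endpoint derived via bidirectional curve fitting against DMSO baseline; readout was ELISA detection of uPAR on umbilical vein endothelial cells at 24 h post-treatment, with SRB-stained parallel cultures assessing cytotoxicity.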

[12] = read-out: Human Leukocyte Antigen - DR isotype (HLADR), HLA-DRA (gene 3122); assay: BSK_BE3C_HLADR: BioMAP Diversity Plus: BE3C Assay for Human Leukocyte Antigen - DR isotype (HLADR) Biomarker Activity (AID 2283032); conditions: primary human bronchial epithelial cells; actives raise or lower the signal
In short: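 Human primary bronchial epithelial cells in the BE3C system were exposed to chemicals for 24 h, after which HLA-DR levels were quantified by ELISA. Activity was fitted bidirectionally, gain or loss of signal, against DMSO as negative control and baseline.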

[13] = read-out: Vascular cell adhesion molecule 1 (VCAM1), VCAM1 (gene 7412); assay: BSK_4H_VCAM1: BioMAP Diversity Plus: 4H Assay for Vascular cell adhesion molecule 1 (VCAM1) Biomarker Activity (AID 2283033); conditions: primary human endothelial cells (HUVEC); actives raise or lower the signal
In short: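 Primary human umbilical vein endothelial cells were exposed to chemicals for 24 h, after which VCAM-1 was quantified by ELISA. Responses were fitted bidirectionally against DMSO as negative control and activity baseline.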

[14] = read-out: Interferon-gamma inducible Protein 10 (IP10), CXCL10 (gene 3627); assay: BSK_BE3C_IP10: BioMAP Diversity Plus: BE3C Assay for Interferon-gamma inducible Protein 10 (IP10) Biomarker Activity (AID 2283034); conditions: primary human bronchial epithelial cells; actives raise or lower the signal
In short: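 Human primary bronchial epithelial cells were exposed to chemicals for 24 hours, after which IP-10 levels were measured by ELISA. Data were fitted bidirectionally against DMSO, which served as the negative control and activity baseline.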

[15] = read-out: Monokine induced gamma interferon (MIG), CXCL9 (gene 4283); assay: BSK_BE3C_MIG: BioMAP Diversity Plus: BE3C Assay for Monokine induced gamma interferon (MIG) Biomarker Activity (AID 2283035); conditions: primary human bronchial epithelial cells; actives raise or lower the signal;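 further: MIG protein measured by ELISA in BE3C cultures after 24 h of dosing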
In short: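 MIG level was determined by ELISA after 24 h chemical treatment of primary human bronchial epithelial cells. Values were fitted bidirectionally with DMSO as the negative control and activity baseline.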

[16] = read-out: Transforming growth factor beta 1 (TGFb1), TGFB1 (gene 7040); assay: BSK_BE3C_TGFb1: BioMAP Diversity Plus: BE3C Assay for Transforming growth factor beta 1 (TGFb1) Biomarker Activity (AID 2283036); conditions: primary human bronchial epithelial cells; actives raise or lower the signal
In short: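 Human primary bronchial epithelial cells (BE3C system) were dosed with chemical and TGF-b1 levels measured by ELISA at 24 h. Activity was fitted bidirectionally relative to DMSO negative control as baseline.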

[17] = read-out: Plasminogen activator inhibitor-1 (PAI1), SERPINE1 (gene 5054); assay: BSK_BE3C_PAI1: BioMAP Diversity Plus: BE3C Assay for Plasminogen activator inhibitor-1 (PAI1) Biomarker Activity (AID 2283037); conditions: primary human bronchial epithelial cells; actives raise or lower the signal
In short: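 Human primary bronchial epithelial cells were exposed to chemical for 24 h, then PAI-1 was quantified by ELISA. Activity was fitted bidirectionally relative to the DMSO negative control baseline.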

[18] = read-out: urokinase plasminogen activator (uPA), PLAU (gene 5328); assay: BSK_BE3C_uPA: BioMAP Diversity Plus: BE3C Assay for urokinase plasminogen activator (uPA) Biomarker Activity (AID 2283038); conditions: primary human bronchial epithelial cells; actives raise or lower the signal;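 further: uPA protein level quantified by ELISA in cell cultures; uPA read one day after compound addition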
In short: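 Using confluent primary human lung bronchial epithelial cultures, we dosed chemicals, waited 24 h, then ran a uPA ELISA, fitting bidirectionally against DMSO.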

[19] = read-out: Urokinase-type plasminogen activator receptor (uPAR), PLAUR (gene 5329); assay: BSK_BE3C_uPAR: BioMAP Diversity Plus: BE3C Assay for Urokinase-type plasminogen activator receptor (uPAR) Biomarker Activity (AID 2283039); conditions: primary human bronchial epithelial cells; actives raise or lower the signal;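 further: uPAR protein level measured by ELISA on the cells; cells exposed to compound for one day before measurement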
In short: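 Primary human bronchial epithelial cells were dosed with chemical and harvested 24 h later; uPAR was quantified by ELISA. Activity was fitted bidirectionally against DMSO as negative control and baseline.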

[20] = read-out: Vascular endothelial growth factor receptor 2 (Homo sapiens) (UniProt P35968); assay: BSK_4H_VEGFRII: BioMAP Diversity Plus: 4H Assay for Vascular endothelial growth factor receptor 2 (VEGFR2) Biomarker Activity (AID 2283031); conditions: primary human endothelial cells (HUVEC); actives raise or lower the signal;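 on AC50: cell-surface VEGFR2 protein level quantified by ELISA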
In short: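 In this multiplexed HUVEC system, biomarker ELISA was performed after 24 h chemical exposure. Parallel SRB staining (TCA fixation, 560 nm) tracked cytotoxicity; DMSO served as baseline.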

Measured: AC50

human Vitamin D Receptor (VDR), VDR (gene 7421), sequence (P11473 whole entry, looked up): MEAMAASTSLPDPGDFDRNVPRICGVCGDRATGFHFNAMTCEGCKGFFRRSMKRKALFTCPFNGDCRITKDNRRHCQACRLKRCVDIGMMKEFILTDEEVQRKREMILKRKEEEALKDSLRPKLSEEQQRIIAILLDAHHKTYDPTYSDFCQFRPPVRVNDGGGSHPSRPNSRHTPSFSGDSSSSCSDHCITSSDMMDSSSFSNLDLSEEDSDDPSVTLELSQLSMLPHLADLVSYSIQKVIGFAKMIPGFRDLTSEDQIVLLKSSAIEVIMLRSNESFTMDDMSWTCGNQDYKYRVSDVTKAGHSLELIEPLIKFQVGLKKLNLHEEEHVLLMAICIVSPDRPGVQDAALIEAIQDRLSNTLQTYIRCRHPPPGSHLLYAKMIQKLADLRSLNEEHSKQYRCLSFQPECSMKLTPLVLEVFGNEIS

N#Cc1cc([N+](=O)[O-])ccc1N
inactive: [1] | [2] | [3] | [4] | [5] | [6] | [7] | [8] | [9] | [10] | [11] | [12] | [13] | [14] | [15] | [16] | [17] | [18] | [19]

COP(N)(=S)OC
inactive: [1] | [2] | [3] | [4] | [6] | [8] | [9] | [10] | [11] | [12] | [13] | [14] | [15] | [16] | [17] | [18] | [19]

OCC(F)(F)OC(F)(F)C(F)(F)OC(F)(F)C(F)(F)OC(F)(F)CO
active: [4] 30 µM | [8] 30 µM | [12] 45.5 µM and 30 µM | [14] 44.9 µM and 35.8 µM
inactive: [1] | [2] | [3] | [4] | [8] | [9] | [10] | [11] | [13] | [15] | [17] | [18] | [19]

CCCCN(CCCC)SN(C)C(=O)Oc1cccc2c1OC(C)(C)C2
inactive: [2] | [9] | [10] | [12] | [14] | [15] | [16] | [17] | [18] | [19]
active: [1] 36.4 µM | [4] 29.5 µM | [6] 37.5 µM | [7] 20.2 µM | [8] 27.2 µM | [11] 37.1 µM | [20] 31 µM | [13] 30.4 µM

CCOP(=S)(S)OCC
inactive: [1] | [2] | [4] | [5] | [6] | [8] | [9] | [10] | [11] | [20] | [12] | [13] | [14] | [15] | [16] | [17] | [18] | [19]

O=C(O)C(F)(OC(F)(F)C(F)(F)C(F)(F)F)C(F)(F)F (stereo not given)
inactive: [1] | [2] | [3] | [4] | [7] | [8] | [9] | [10] | [11] | [12] | [13] | [14] | [15] | [17] | [18] | [19]
active: [1] 5.95 µM | [17] 0.22 µM

CCOc1ccc(C(C)(C)COCc2cccc(Oc3ccccc3)c2)cc1
inactive: [1] | [2] | [3] | [4] | [6] | [8] | [9] | [10] | [11] | [20] | [12] | [13] | [14] | [15] | [16] | [17] | [18] | [19]
